C-LANA FP: inhibitors of KSHV C-LANA binding to DNA, primary screen, biochemical, fluorescence polarization, FAM-LBS DNA, MBP-C-LANA, single point; inhibition, % at 9 µM; hit rate 0.078% among 340,000; AID 504423, 2011;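 active = highest replicate inhibition at or above 60% at 9 µM, even if other replicates fall short; inactive = all replicates below 60% inhibition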;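 also: 0% = neutral control wells and 100% = 4 µM acridine orange control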
RTF Ca sens act: cardiac RTF calcium sensitivity activators, primary screen, biochemical, IANBD-TnC fluorescence, EC20 calcium. Troponin I, cardiac muscle (Homo sapiens) + Troponin T, cardiac muscle (Homo sapiens) + …. IANBD-labeled TnC RTF fluorescence at EC20 calcium; 0% EC20 calcium, 100% full calcium. activation, % at 7.2 µM. hit rate 0.24% among 340,000. AID 493008, 2010;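 active = activation above the mean over all tested compounds plus 3 SD, cut at about 30% in these data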;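 also: rise in fluorescence read as greater calcium sensitivity of cardiac thin filaments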
E coli Lon inh: inhibitors of E. coli Lon protease, primary screen, biochemical, fluorescence polarization | inhibition, % at 7.94 µM | P0A9M0 | hit rate 0.42% among 360,000 | purified E. coli Lon protease; in the data active = inhibition above about 13%, passing the limit was not always enough;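 also: 0% = enzyme with probe and DMSO and 100% = no enzyme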
Keap1 Nrf2 FP: Keap1-Nrf2 protein-protein interaction inhibitors, primary screen, biochemical, fluorescence polarization, single point; Keap1 Kelch-Nrf2 peptide fluorescence polarization, 1536-well; inhibition, % at 9.4 µM; hit rate 0.15% among 340,000; AID 504523, 2011; in the data active = inhibition above about 12%;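 also: human Keap1 Kelch domain with fluorescein labeled Nrf2 9mer peptide probe; 0% = neutral control wells and 100% = peptide positive control; higher means more block of Keap1 binding to Nrf2 peptide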
Target sequence (Q14145 whole entry, looked up, the tested form may be a part): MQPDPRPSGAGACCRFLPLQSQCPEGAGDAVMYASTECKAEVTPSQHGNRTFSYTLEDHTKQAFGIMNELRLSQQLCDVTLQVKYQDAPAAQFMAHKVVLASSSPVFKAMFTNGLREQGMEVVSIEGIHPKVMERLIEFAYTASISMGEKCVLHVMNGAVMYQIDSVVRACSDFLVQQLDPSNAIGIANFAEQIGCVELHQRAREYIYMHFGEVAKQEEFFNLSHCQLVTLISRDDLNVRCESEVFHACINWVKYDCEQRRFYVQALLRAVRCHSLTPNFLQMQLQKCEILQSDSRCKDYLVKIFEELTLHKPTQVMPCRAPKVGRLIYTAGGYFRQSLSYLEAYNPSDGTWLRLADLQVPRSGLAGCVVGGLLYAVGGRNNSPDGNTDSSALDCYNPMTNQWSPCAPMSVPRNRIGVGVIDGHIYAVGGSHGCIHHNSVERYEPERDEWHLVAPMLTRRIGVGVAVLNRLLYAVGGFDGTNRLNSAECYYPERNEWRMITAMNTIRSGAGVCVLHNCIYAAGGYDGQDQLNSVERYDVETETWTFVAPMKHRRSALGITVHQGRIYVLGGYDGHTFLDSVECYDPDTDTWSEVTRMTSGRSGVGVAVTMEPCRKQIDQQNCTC
Cardiac RTF inh: cardiac RTF calcium sensitivity inhibitors, primary screen, biochemical, IANBD-TnC fluorescence, EC70 calcium | Troponin I, cardiac muscle (Homo sapiens) + Troponin T, cardiac muscle (Homo sapiens) + … | IANBD-labeled cardiac RTF, Ca2+ fluorescence | inhibition, % at 7.15 µM | hit rate 0.12% among 340,000;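 active = inhibition above the mean inhibition of all tested compounds plus 3 SD, cut at about 17% in these data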;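 also: assay run at fixed EC70 calcium of 1.6 mM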
An asterisk follows results filed as active; i = inactive; ? = inconclusive; . = no result shown; + = active, no number; ! = a repeat was not active. Shown are actives, neighbours in structure and some others; about 0.74% of the full set was active somewhere.

SMILES	C-LANA FP	RTF Ca sens act	E coli Lon inh	Keap1 Nrf2 FP	Cardiac RTF inh
COc1ccc(C2C(C(=O)c3cccs3)=C(O)C(=O)N2c2nnc(C)s2)cc1OC (configuration not stated)	42	80*	38*	?	-71
CN1CCC[C@H]1CCNc1ccc2c(=O)c3ccccc3n(C)c2c1	-5	-7	-4	1	-17
CC(=O)Nc1cccc(C(=O)/C=C/c2ccc(N(C)C)cc2)c1	6	73*	i	-37	-81
CC[n+]1ccc(/C=C/c2c[nH]c3ccccc23)cc1	-22	102*	-330	-110	-120
CCOc1ccccc1N(CC(=O)Nc1ccc(OC)c(OC)c1)S(=O)(=O)c1ccccc1	0	52*	7	-4	5
CS(=O)(=O)c1ccc(Cl)c(NC(=O)COC(=O)c2cccc(C#N)c2)c1	0	-2	4	-1	-9
O=c1cc(CN2CCc3ccccc32)nc2sccn12	3	-6	-1	0	1
Cc1ccc(S(=O)(=O)Nc2nc3ccccc3nc2NCc2ccco2)cc1	15	25	38*	4	-23
O=C(O)C1Nc2c(C(=O)N3CCOCC3)cccc2C2C=CCC12 (configuration not stated)	72*	-10	6	0	13
CN1CC=C2C(C#N)=C(N)C(C#N)(C#N)C(CCc3ccccc3)C2C1 (configuration not stated)	51	35*	33*	20*	-28
CS(=O)(=O)c1ccc(Cl)c(NC(=O)COC(=O)c2ccc(F)cc2Cl)c1	71*	1	6	1	-5
COc1cccc(/C(O)=C/c2nc3ccc(C(=O)NCCc4ccc(Cl)cc4)cc3[nH]c2=O)c1	1	99*	-25	-1	-3
COc1ccc(-n2c(O)c(/C=N/Nc3nc(C)cc(C)n3)c3ccccc3c2=O)cc1OC	-1	2	4	-7	0
CCC(CC)C(=O)NCc1ccc2c(c1)cc(C)n2C	1	-1	10	1	-8
CCC(/C=C1\Oc2ccc(OC)cc2N1C)=C\c1sc2ccccc2[n+]1CCCS(=O)(=O)[O-]	1	77*	-9	-2	-11
CCOC(=O)C1CC2=C(CC(C)(C)CC2=O)N(CCOC)C1=O (configuration not stated)	2	-7	2	-2	-9
CCN(CC)CC(C)(C)C(=O)/C=C/c1ccc(/C=C/C(=O)C(C)(C)CN(CC)CC)cc1	0	-4	-2	-50	-2
O=C(O)c1ccc(NC2=C(Cl)C(=O)c3ccccc3C2=O)cc1	4	5	0	9.3*	0
Cc1ccc(/C(C#N)=C\c2ccc(N3CCOCC3)o2)cc1	2	15	-62	-6	-13
O=C(NCCc1ccc(F)cc1)c1coc(=O)c(Br)c1	0	0	-1	4	-8
C[n+]1c2cc(N)ccc2cc2ccc(N)cc21	195*	+	-10	+	i
CCN1/C(=C/c2ccc3cc(C)ccc3[n+]2CC)Sc2ccccc21	-74	47*	-178	-37	-52
COc1ccc(OC)c(N(CC(=O)NCc2ccccn2)S(C)(=O)=O)c1	-1	2	31*	-2	-16
CN(C)c1ccc(/C=C/c2ccc3ccccc3n2)cc1	0	42*	-133	-6	-50
NC(=S)Nc1cc2ccccc2c2ccccc12	1	6	10	2	0
SMILES	C-LANA FP	RTF Ca sens act	E coli Lon inh	Keap1 Nrf2 FP	Cardiac RTF inh
COc1cc(OC)c(C2C(C(=O)O)c3ccccc3C(=O)N2C)cc1OC (configuration not stated)	1	0	-7	-2	2
CC(C)/C=C1\CC/C(=C\c2ccc(N(C)C)cc2)C1=O	7	64*	i	1	-38
CCc1cc(C(=O)c2ccccc2OC)c(N)s1	0	-6	-2	-3	-3
O=c1oc2ccccc2cc1-c1csc(Cc2nc(-c3ccc(Cl)cc3)cs2)n1	-2	1	6	-1	-3
CCCCc1ncc(CN2CCC(n3nccc3NC(=O)C(OC)c3ccccc3)CC2)[nH]1 (configuration not stated)	0	-2	-4	-3	-9
Cc1ccccc1C1CC(=O)Oc2cc(O)ccc21 (configuration not stated)	33	39*	-10	10	-63
O=C(OCCN1C(=O)c2cccc3c(N4CCOCC4)ccc(c23)C1=O)c1ccccc1Cl	48	112*	-192	55*	-95
CCN(c1ccc(OC)cc1)S(=O)(=O)N1CCCC(C(=O)NCc2ccc(OC(C)C)cc2)C1 (configuration not stated)	.	.	5	.	.
CC(=O)Nc1ccc(N=Cc2nc(-c3ccc(C)cc3)oc2O)cc1	12	38*	-14	9	-12
COC(=O)c1ccc(CS(=O)(=O)c2ccc(F)cc2)o1	4	32*	4	0	-3
CC(=O)Oc1ccc2c(c1)Oc1cc(OC(C)=O)ccc1C21OC(=O)c2ccccc21	168*	+	.	15*	i
N/C(=N\c1nc2c(c(=O)[nH]1)CCC2)Nc1ccccc1C(F)(F)F	0	1	-3	-3	17*
O=C(CSc1nnc(CSc2nc3ccccc3s2)o1)NC1CCCCC1	1	4	5	-4	-7
COc1ccc(NS(=O)(=O)c2ccc(Br)cc2)cn1	1	-7	-10	-2	1
O=C(c1coc(=O)c(Br)c1)N1CCCc2ccccc21	77*	2	-2	-1	1
CCc1nc2ccc(C(=O)Nc3cccc(OC)c3)cn2c1N(C)Cc1ccc(OC)cc1	.	.	0	.	.
CCN1CCc2c(sc(NC(=O)Nc3ccc(Cl)c(Cl)c3)c2C(N)=O)C1	18	152*	-269	-47	i
CC1OC2CC(=O)OC2C2=C1C(=O)c1c(O)cccc1C2=O (configuration not stated)	.	.	9	.	.
CC(=O)c1c(C)oc2c1cc(NS(=O)(=O)c1ccc(C(=O)O)cc1)c1ccccc12	0	-5	3	5	5
N#Cc1cc(C(=O)c2cc(F)ccc2O)cn(-c2nccs2)c1=O	9	54*	-261	-66	-75
Cc1nc(CNC(=O)CC2C(=O)NCCN2Cc2cccc(Oc3ccccc3)c2)cs1 (configuration not stated)	2	1	-9	-7	-16
O=C(/C=C/c1ccccc1)c1ccc2c(c1)OCO2	2	9	4	0	-4
Cc1cc(C)n2nc(CNS(=O)(=O)c3ccc(C(C)(C)C)cc3)nc2n1	.	.	-4	.	.

Screening results (PubChem BioAssay)
